# Screening results: PubChem, ICCB-Longwood Screening Facility, Harvard Medical School
# AID504770: growth inhibition of E. coli YBA685, primary screen, V. cholerae RctB inhibitors; 0.27% of 130,000 active; z-score (concentration not given with the values); E. coli YBA685 rctB-dependent plasmid, OD600 growth, 3 h; active compounds read low; in the data active means z-score below about -2, passing the limit was not always enough
# MbtI inh: MbtI salicylate synthase inhibitors, primary screen, biochemical, fluorescence intensity; P9WFX0; purified MbtI enzyme, fluorescence intensity read-out; inhibition, % (concentration not given with the values); 0.89% of 100,000 active; AID 493033, 2011; in the data active means inhibition mostly above about 56%, no sharp cut-off; inactive means mostly below about 77%
# PV pol inh: poliovirus RdRp elongation inhibitors, primary screen, biochemical, fluorescence polarization, total intensity | poliovirus polymerase elongation; active compounds read low | % elongation, % (compound at 16.7 µg/mL) | 0.66% of 150,000 active; in the data active means % elongation below about 90%
# MenB inh: M. tuberculosis MenB inhibitors, primary screen, biochemical, absorbance; inhibition, % (test concentration not listed); 1,4-dihydroxy-2-naphthoyl-CoA synthase (Mycobacterium tuberculosis (strain ATCC 25618 / …; 0.43% of 100,000 active; MenB enzyme assay, absorbance read-out; in the data active means inhibition above about 21%, passing the limit was not always enough
# Target sequence (P9WNP5 whole entry, looked up): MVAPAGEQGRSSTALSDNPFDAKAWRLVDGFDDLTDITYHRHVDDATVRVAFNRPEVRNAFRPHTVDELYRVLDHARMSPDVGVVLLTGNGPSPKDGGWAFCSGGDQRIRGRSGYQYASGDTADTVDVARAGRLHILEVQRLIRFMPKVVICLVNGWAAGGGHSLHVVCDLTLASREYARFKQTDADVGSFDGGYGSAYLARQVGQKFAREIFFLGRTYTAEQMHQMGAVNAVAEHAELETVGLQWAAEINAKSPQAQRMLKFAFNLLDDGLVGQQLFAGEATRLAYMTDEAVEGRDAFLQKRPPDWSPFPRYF
# An asterisk follows results filed as active; x = no result shown. The list is not random: actives were taken first. Their share in the collection is about 1.4%.
SMILES,AID504770,MbtI inh,PV pol inh,MenB inh
CCOC(=O)/C(C#N)=C/NC1CCCCNC1=O (centres undefined),1.9,11,100,11
Sc1cccc2cccnc12,0,47,101,-46
CCOc1cc(C#N)c(-n2nnc3c(sc4nc(C)cc(C)c43)c2=O)cc1OCC,x,x,78*,x
CCOc1ccc(NC(=O)c2c(NC(=O)c3ccccc3Br)sc3c2CCC(C)C3)cc1 (centres undefined),x,x,78*,x
C=CCN1C(=O)/C(=C\c2ccc(OCc3ccccc3C#N)cc2)C(=O)NC1=S,-0.35,74*,102,-56
Cc1ccccc1NC(=O)Cn1cc(S(=O)(=O)c2ccccc2)c(=O)c2ccccc21,x,x,104,x
CCOc1cccc(CNC(=O)c2ccc(N3CCCC3)c(NC(=O)NCc3ccccc3)c2)c1,x,x,106,x
CSc1nc(OC(=O)N(C)C)cc(-c2ccccc2)n1,1.7,x,x,x
Cc1nc(-c2ccc3c(c2)OCCO3)cs1,0.3,92*,78*,-13
Cc1sc(NC(=O)C(C)Oc2ccc(Cl)cc2Cl)c(C(N)=O)c1C (centres undefined),1.5,x,75*,-23
O=C1NC(=O)C(C(c2ccccc2)c2ccccc2)C(=O)N1,1.1,1,99,32*
CCc1nc(Nc2ccc(F)c(Cl)c2)c2c3c(sc2n1)CCCC3,x,x,85*,x
S=C1CSc2ccccc2N1,-0.8,78*,92,-13
c1ccc(CN2CCCC(c3ccccc3)C2)cc1 (centres undefined),-0.6,-11,x,x
CCC(C)(C)c1nnc(N)s1,-0.15,99*,96,5
O=C(Oc1cccc2cccnc12)c1cccc(F)c1,-1.4,-3,x,x
CC(C)Cn1cc(NC(=O)NCc2ccccc2Cl)c2ccccc2c1=O,x,x,41*,x
COc1ccc(Cl)cc1NC(=O)c1sc2nc(-c3ccc(OC)c(OC)c3)ccc2c1N,x,x,104,x
COC(=O)c1c(NC(=S)Nn2cnnc2)sc2c1CCC(C)C2 (centres undefined),-0.2,85*,99,-15
CCN1CSC(=S)N(Cc2ccc(OC)cc2)C1,1.4,6,101,-73
O=C1C(Nc2cccc(O)c2)=C(n2nnc3ccccc32)C(=O)c2ccccc21,-1.2,9,51*,-55
Cc1cccc(NC2=NCC(=O)N2Cc2ccccc2)c1,0.6,-9,87*,-16
Nc1cccc(Cl)c1O,-0.15,57*,101,-7
c1ccc(OCCSC2=NCCN2)cc1,-1.4,89*,101,-37
CC(NC(=O)C1CCCN1C(=O)OCc1ccccc1)c1ccccc1 (centres undefined),0.15,-18,99,3
SMILES,AID504770,MbtI inh,PV pol inh,MenB inh
O=C1CSC(=S)N1Nc1ccccc1,-4,76*,105,-59
O=C(c1ccc(Cl)cc1Cl)n1cc2c(n1)CCOC2,-0.9,-11,108,-4
Cc1cc(C(F)(F)F)c(C#N)c(=S)[nH]1,1.5,81,104,-33
C=C/C=C(\C=C(C)C)N(C(=O)NC1CCCCC1)C1=NCCCS1,-1.3,-1,102,29*
c1cncc(CNCCN2CCOCC2)c1,-0.2,-8,102,65*
O=C1C2C3C=CC(O3)C2C(=O)N1c1ccccc1C(F)(F)F (centres undefined),-0.75,x,x,x
N#Cc1ccc(OC(C(F)(F)F)C(F)(F)F)cc1C#N,-0.45,1,100,-23
CC(OC(=O)c1ccncc1)C(=O)Nc1cc(C(F)(F)F)ccc1Cl (centres undefined),-0.3,-13,104,x
CCCCC(C(N)=O)N1C(=O)C2C3C=CC(C3)C2C1=O (centres undefined),-0.35,x,103,-3
O=C(Cn1cc(SCc2ccc(C(F)(F)F)cc2)c2ccccc21)N1CCCCCC1,x,x,115,x
COc1ccc(-c2nc(Cn3c(SCc4cccc(C(F)(F)F)c4)nc4cccnc43)c(C)o2)cc1OC,x,x,110,x
CCSc1nnc(NC(=O)CSc2c[nH]c3ccccc23)s1,1.6,x,x,x
CCC(=O)NC(=S)c1c(C)nc2sccn12,-0.65,15,57*,-222
Cc1nn(C)c2c1c(C(F)(F)F)cc(=O)n2CC(=O)c1c(C)n(C)c2ccccc12,2.1,-2,101,15
CCN1/C(=C/c2scc[n+]2C)C=C(C)c2cc(OC)c3ccccc3c21,0.15,2,56*,2
O=c1c(=N\O)/c(=N/O)c(=O)c2ccccc12,-5.3*,25,60*,-12
C=CCN1C(=O)NC(=O)/C(=C/C=C/c2ccccc2)C1=O,-0.2,1,100,-36
O=C(NCc1ccco1)C(=S)NCc1ccccc1,-0.2,68*,99,-7
O=C(Cc1coc2cc(O)ccc12)OCC(=O)c1ccc2[nH]c(=O)[nH]c2c1,-0.35,-7,72*,-12
S=c1[nH]nc(NCCCN2CCOCC2)s1,-0.6,97*,96,-19
O=C1Nc2ccccc2C(=O)C1(O)O,1.6,-5,103,43*
COc1ccc(N2CC(NC(=O)/C=C\c3ccc4c(c3)OCO4)CC2=O)cc1OC (centres undefined),x,x,105,x
Cc1[nH]n(CCC#N)c(=O)c1C1=NCCCCC1,0.15,3,106,-34
O=C(c1cnoc1)c1ccccc1O,0.25,20,83*,5
Cc1sc(NC(=O)Cn2nc(C(F)(F)F)cc2C)c(C(N)=O)c1C,0.05,x,68*,3
SMILES,AID504770,MbtI inh,PV pol inh,MenB inh
CC(=O)N1c2ccc(S(=O)(=O)NCC3CCC(C(=O)Nc4cccc(C)c4C)CC3)cc2CC1C (centres undefined),x,x,116,x
CC1C2CC(C/C2=N/O)C1(C)C (centres undefined),1.5,9,100,-6
CCN(Cc1ccncc1)Cn1c(=S)oc2ccccc21,0.75,75*,102,-7
CC(Sc1ccccn1)C(=O)Nc1ccccc1 (centres undefined),0.35,94*,102,-42
Cc1ccc(N2CCN(C(=O)Nc3cn(CC(C)C)c(=O)c4ccccc34)CC2)c(C)c1,x,x,68*,x
COc1ccc(C(=O)Nc2nccs2)cc1OC,0,-4,99,-13
CCOC(=O)CN=C(c1ccccc1)c1ccccc1,-0.7,x,101,-2
CCOC(=O)C1=C(C)NC(=S)NC1c1ccc(-c2ccccc2Cl)o1 (centres undefined),0.2,34,102,60*
CC(CC1CC(C)(C)OC1=O)c1nc(=S)[nH][nH]1 (centres undefined),-0.45,64*,95,-10
COC(=O)Nc1sc2c(c1C(=O)OC)CCC2,0.65,21,101,-21
CC(=O)n1c2ccccc2c2ccccc21,-0.4,x,x,x
N#CSc1cnc(NC2CCCCC2)s1,-0.4,74*,94,-178
Cc1ccc(C)c(CN(C2=NC3CS(=O)(=O)CC3S2)c2cccc(Cl)c2)c1 (centres undefined),-0.35,3,102,0
O=C1c2ccccc2C(=O)c2c1oc1c3c(ccc21)OCN(CCCN1CCOCC1)C3,-0.8,-3,86*,-14
COc1ccc(C2C(C#N)=C(N)SC3C(=O)N(c4ccc(Br)cc4)C(=O)C32)cc1 (centres undefined),0.25,x,77*,-8
Cc1ccc(NCc2n[nH]c(=S)n2-c2ccccc2)cc1,-0.05,45,99,-13
O=C1C=CC(=O)C(CCCCCCC2=CC(=O)C=CC2=O)=C1,-0.1,96*,101,11
